Data on 38 compounds can be found in PubChem BioAssay (NCI).

Compounds without any hit were thinned out: in the full panel of roughly 83,000, 20% have a hit.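 Method: cells in 96-well plates; compound added at one concentration; 48 h incubation; percent growth measured; values under 10 scored active.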 Values without a mark were called inactive. The source made the active and inactive calls.

In one test the test system is MOLT-4 leukemia. As to the kind of experiment: NCI-60 one-dose screen, 48 h (100 = growth as untreated, 0 = no growth, -100 = all killed). Particulars: 10 µM unless noted.
As for `CC(=O)Nc1ccc2c(c1)c(NC(C)=O)nn2C(=O)Nc1ccc(Cc2ccccc2)cc1`, the growth is 93.6%.
On the same count and under the same terms, the figure for `Cn1c2ccccc2c2c3c(c4c5ccccc5[nH]c4c21)C(=O)N(N)C3=O` is 21.1%; for `COc1cc(OC)c(/C=C/C(=O)c2c(OC)cc(OC)cc2OC)c(OC)c1` it is -2.79% (active).
As to `CCCCCCCCCCCCCCCCCCNC(=O)[C@H]1CSC(c2ccc(OC)c(F)c2)N1` (stereo not given in full), the growth was 10% (active).
As for `O=C1c2cc3c(cc2-c2c1c1cc(Cl)c(Cl)cc1c(=O)n2C[C@H](O)CO)OCO3`, the growth is -24.8% (active).
The same measure, in the same setting: with `COc1cc2nc3cc([N+](=O)[O-])ccc3c(NCCCNCC(C)(C)O)c2cc1OC` the figure was 10.5%.
For the compound `CC(C)C1=C[C@@]23CC[C@@H]4[C@](C)(CCC[C@@]4(C)C(=O)OCC#CCN4CCCC4)[C@H]2C[C@@H]1[C@H]1C(=O)OC(=O)[C@H]13`, the growth was 93.9%.
The same measure, in the same setting: with `CN(C)c1ccc(/C=C(\C#N)c2nc3ccccc3s2)cc1` the figure was 96.4%.
The same measure, in the same setting: with `COc1ccc(Cl)cc1Nc1nc(C(F)(F)F)ccc1C(=O)N/N=C/c1cccnc1` the figure was 2% (active).
As for `CC(=O)C1=C(O)C=C2Oc3c(C(=O)/C=C/c4ccccc4)c(O)c(C)c(O)c3[C@]2(C)C1=O`, the growth is 32.6%.
Take `Cn1c(=O)c2c(ncn2CC[N+](C)(C)C)n(C)c1=O`: the growth was 104%.
Still for that read-out and setting: the figure for `OC(c1cc(-c2ccccc2)nc2ccc(Cl)cc12)C1CCCCN1` (stereo not given) is 27.5%.

The next test relates to SR leukemia. Described as above. Particulars: 10 µM unless noted.
Turning to `CC[n+]1ccc2c(c1)C(=O)c1nccc3c1c-2nc1ccccc13`, the growth was 5.79% (active).
Same read-out and setting: with `COc1ccc(-c2csc(NC(=O)CN3CCN(c4cc5c(cc4F)c(=O)c(C(=O)O)cn5C4CC4)CC3)n2)cc1` the figure was 16.7%; with `O=C1c2cc3c(cc2-c2c1c1cc(F)c(F)cc1c(=O)n2C[C@H](O)CO)OCO3`, -16.5% (active).
`Cn1c2ccccc2c2c3c(c4c5ccccc5n(CCCCCC#N)c4c21)C(=O)N(O)C3=O`: the growth is 1.39% (active).
Take `CCOC(=O)c1c2c(n3ccc(NC(=O)CCN4CCOCC4)cc13)C(=O)c1ncccc1C2=O`: the growth was -2.96% (active).
On the same count and under the same terms, with `Oc1ccccc1N=Cc1c(O)ccc2ccccc12` the figure was 37.5%; with `O=c1ccc2cc3ccccc3cc2[nH]1`, 82.1%.
The same measure, in the same setting: with `O=C(Nc1ccc(Oc2ccc(F)cc2)c(Cl)c1)c1cccnc1` the figure was 75.1%; with `CCCCCCCCCc1cc(CN2CCCCC2)c(O)c(CN2CCCCC2)c1`, 7.18% (active); with `CC/C(Cc1ccccc1)=C(\c1ccc(OCCN2CCCC2)cc1)c1ccc(OC(C)=O)cc1`, 14.3%.
On the same count and under the same terms, the figure for `C=C1CC[C@@H]2[C@](C)(COC(C)=O)[C@H](OC(C)=O)CC[C@@]2(C)[C@@H]1CC(Nc1ccc(S(=O)(=O)Nc2nc(C)cc(C)n2)cc1)C1=CCOC1=O` (stereo not given in full) is 22.2%.
Consider `COc1ccc2c(c1)C(=O)/C(=C/c1cccc(OCC(=O)Nc3nc4c(s3)CCCC4)c1)O2`, for which the growth was -17.2% (active).
Regarding `O=C([C@@H](COCc1ccccc1)N1C(=O)[C@@H](N2C(=O)OC[C@@H]2c2ccccc2)[C@H]1/C=C/c1ccccc1)N1CCC(CCN2CCCCC2)CC1`, the growth was 30.9%.
The same measure, in the same setting: the figure for `O=c1[nH]c(-c2ccccn2)nc2sc3c(c12)CCCCC3` is 27.3%; for `NC1=CC(=O)C(=O)c2ccccc21` it is 81.8%.
`CN1CCOCCOCCOc2ccccc2NC(=O)c2nc(cnc2N)-c2ccc(cc2)S1(=O)=O`: the growth is -16.3% (active).
On the same count and under the same terms, with `COc1ccc(S(=O)(=O)NCCCNc2nccc(-c3c(-c4cccc(N)c4)nc4sccn34)n2)cc1` the figure was 86.4%.
Take `COc1ccccc1N1CCN(CCn2c(=O)c3c(c4ccccc4n3C)n(C)c2=O)CC1`: the growth was 78%.
The same measure, in the same setting: with `COc1cnc2c(c1)C(=O)c1c-2n(CCCBr)c(=O)c2cc([N+](=O)[O-])ccc12` the figure was 7.47% (active); with `O=C(C[C@@H](C(=O)NCc1cccc(C(F)(F)F)c1)N1C(=O)[C@@H](N2C(=O)OC[C@@H]2c2ccccc2)[C@H]1/C=C/c1ccccc1)NC1CCN(Cc2ccccc2)CC1`, -23.3% (active).
Same read-out and setting: the figure for `CCCCCCNC(=O)Oc1ccc(/C(=C(\C)c2ccccc2)c2ccc(OCCN(CC)CC)cc2)cc1` is 1.65% (active).
Consider `CC#CC#Cc1cccc(=O)o1`, for which the growth is -9.17% (active).
The same measure, in the same setting: the figure for `CCCCCCCCCCCCNC(=O)[C@H]1CSC(c2ccc(OC)c(F)c2)N1` (stereo not given in full) is -50.9% (active); for `O=C(CN1CCN(c2cc3c(cc2F)c(=O)c(C(=O)N/N=C/c2ccccc2)cn3C2CC2)CC1)N/N=C\c1ccccc1` it is 61%.
Take `CNc1nc(C)c(-c2nc(Nc3cccc(S(N)(=O)=O)c3)ncc2F)s1`: the growth is -18.5% (active).
The same measure, in the same setting: with `CC1=CC(=O)CC(C)(C)[C@@]1(O)/C=C/[C@@H](C)O` the figure was 111%.
In the case of `CC(=O)Nc1ccc2c(c1)c(NC(C)=O)nn2C(=O)Nc1ccc(Cc2ccccc2)cc1`, the growth was 98.7%.
Same read-out and setting: the figure for `Cn1c2ccccc2c2c3c(c4c5ccccc5[nH]c4c21)C(=O)N(N)C3=O` is 5.54% (active); for `COc1cc(OC)c(/C=C/C(=O)c2c(OC)cc(OC)cc2OC)c(OC)c1` it is -11.9% (active).
Regarding `CCCCCCCCCCCCCCCCCCNC(=O)[C@H]1CSC(c2ccc(OC)c(F)c2)N1` (stereo not given in full), the growth was -30.9% (active).
The same measure, in the same setting: the figure for `O=C1c2cc3c(cc2-c2c1c1cc(Cl)c(Cl)cc1c(=O)n2C[C@H](O)CO)OCO3` is -23.2% (active).
On the same count and under the same terms, with `COc1cc2nc3cc([N+](=O)[O-])ccc3c(NCCCNCC(C)(C)O)c2cc1OC` the figure was 5.93% (active); with `CC(C)C1=C[C@@]23CC[C@@H]4[C@](C)(CCC[C@@]4(C)C(=O)OCC#CCN4CCCC4)[C@H]2C[C@@H]1[C@H]1C(=O)OC(=O)[C@H]13`, 92%.
Still for that read-out and setting: with `CN(C)c1ccc(/C=C(\C#N)c2nc3ccccc3s2)cc1` the figure was 87.5%; with `COc1ccc(Cl)cc1Nc1nc(C(F)(F)F)ccc1C(=O)N/N=C/c1cccnc1`, 25.1%; with `CC(=O)C1=C(O)C=C2Oc3c(C(=O)/C=C/c4ccccc4)c(O)c(C)c(O)c3[C@]2(C)C1=O`, 30.3%.
In the case of `Cn1c(=O)c2c(ncn2CC[N+](C)(C)C)n(C)c1=O`, the growth was 94.7%.
Same read-out and setting: the figure for `OC(c1cc(-c2ccccc2)nc2ccc(Cl)cc12)C1CCCCN1` (stereo not given) is -25.8% (active).
